Bioassay records deposited in PubChem by National Center for Advancing Translational Sciences (NCATS).
Shown are actives, neighbours in structure and some others; about 1.9% of the full set was active somewhere.
Epigenetic reg: Quantitative High-Throughput Screen for Regulators of Epigenetic Control; murine LDR cells, GFP reporter derepression, 30 h; Potency, µM (top dose mostly 53.9 µM), without a hit: at the top dose GFP activation, actives largely listed as activators; hit rate 0.2% among 280,000; AID 1865, 2009; active means well fitted activation curve with a large enough effect; inconclusive means small, poorly fitted or top-dose-only effect; further: potency means the concentration at half of the fitted maximal effect; % of control where 0% means no effect; nearly all actives have a fitted effect of over 60% in size
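Derepression of a silenced CMV-GFP reporter in murine LDR cells is scored by enumerating GFP-positive cells with a laser-scanning microplate cytometer after 30 hours of treatment at 37 C.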
Menin MLL FP FL: qHTS Assay for Inhibitors Targeting the Menin-MLL Interaction in MLL Related Leukemias: Competition With Fluorescein Labeled MLL-derived Peptide | AID 1766, 2009 | FP activity change, % at 61.4 µM | Fluorescence polarization, fluorescein-MLL peptide displacement from menin | 290,000 tested, under 10 active; active means well fitted curve in the direction sought with a large enough effect in the polarisation, not every such curve was filed as active; inconclusive means small, poorly fitted or top-dose-only effect, or effect the other way, or a change in a side signal; inactive means no such curve, though single readings can be large or run the other way; the % refers to the polarisation; further: % of control where 0% means no effect
MLL CXXC-DNA inh: qHTS Fluorescence Polarization Assay for Inhibitors of MLL CXXC domain - DNA interaction. Histone-lysine N-methyltransferase 2A (Homo sapiens), Q03164. MLL-CXXC / FITC-HOXA9 DNA fluorescence polarization. Potency, µM (series often up to 115 µM), for the others: at the top dose activity change, negative = inhibition, usual class: inhibitors. hit rate 0.037% among 290,000. AID 2662, 2010; active means well fitted inhibition curve with a large enough effect in the polarisation, with a control signal flat, not every such curve was filed as active; inconclusive means small, poorly fitted or top-dose-only effect, or effect the other way, or a change in a side signal; inactive means no such curve, though single readings can be large or run the other way; the % refers to the polarisation; further: potency means the concentration at half of the fitted maximal effect
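Steps: dispense CXXC domain solution (7 uM) → pin compounds or unlabeled HOX-A9 DNA control → 5 min ambient → add FLSN-HOX-A9 solution (50 nM) → spin → 30 min ambient → fluorescence polarization. Tris pH 7.5/NaCl/DTT/BSA buffer.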
ClpP mod: qHTS Assay for Activators of ClpP; purified B. subtilis ClpP, FRET peptide cleavage, 20 min; ATP-dependent Clp protease proteolytic subunit (Bacillus subtilis (strain 168)), P80244; Potency, µM (titrated, usually from 57.5 µM), inactives show at the top dose activity change, negative = active; hit rate 1.9% among 340,000; active means well fitted falling curve with a large enough effect; inconclusive means small, poorly fitted or top-dose-only effect; inactive means no such curve, though single readings can be large or run the other way; further: potency means the concentration at half of the fitted maximal effect; the source files actives as falling curves though it sought activators and does not explain the sign; nearly all actives have a fitted effect of over 65% in size
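FRET quenching reversal measured ClpP activation: 10 microg/mL B. subtilis ClpP at pH 8 with the FRET-FV decapeptide, read at 430 nm after 320 nm excitation. The 20-min minus 0-min signal was scaled between DMSO/no-enzyme wells and ADEP (5.8 microM final).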
Menin-MLL TR inh: qHTS Assay for Inhibitors Targeting the Menin-MLL Interaction in MLL Related Leukemias: Competition With Texas Red Labeled MLL-derived Mutant Peptide; hit rate 0.23% among 270,000; Potency, µM (series often up to 61.6 µM), for inactives: at the highest dose FP activity change, negative = inhibition, most hits filed as inhibitors; AID 1768, 2009; Menin + Texas Red MLL mutant peptide, fluorescence polarization; O00255; active means well fitted inhibition curve with a large enough effect in the polarisation, with a control signal flat, not every such curve was filed as active; inconclusive means small, poorly fitted or top-dose-only effect, or effect the other way, or a change in a side signal; inactive means no such curve, though single readings can be large or run the other way; the % refers to the polarisation; further: potency means the concentration at half of the fitted maximal effect; % of control where 0% means no effect
PINK1 modulator: A Quantitative High throughput Screen to Identify Chemical Modulators of PINK1 Expression; PINK1 immunofluorescence, high-content cytometry, 24 h; Potency, µM (highest dose often 76.6 µM), for inactives: top-dose activation (PINK1 increase), usual class: activators; hit rate 0.2% among 410,000; AID 624263, 2012; active means well fitted activation curve with a large enough effect; inconclusive means small, poorly fitted or top-dose-only effect; cell line not stated here; further: potency means the concentration at half of the fitted maximal effect; % of control where 0% means no effect; nearly all actives have a fitted effect of over 65% in size
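Compound titrations (5 concentrations, 24 h) on a stable cell line; DMSO and CCCP controls. Endpoint: fixed-cell PINK1 immunofluorescence with mitochondrial, cell and nuclear markers, scanned by microplate cytometer.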
An asterisk follows results filed as active; ? = inconclusive; · = not tested or not shown; ! = not active in a repeat; [ ] = remark or other dose.

SMILES | Epigenetic reg | Menin MLL FP FL | MLL CXXC-DNA inh | ClpP mod | Menin-MLL TR inh | PINK1 modulator
Cc1cc(/C=C2\SC(=S)N(Cc3ccco3)C2=O)c(C)n1-c1cccnc1 | 22.4µM* | ? | ? | -4.0% | 9.0% | ?
CCCCc1c(C)c2ccc(OC)c(/C(C)=N\O)c2oc1=O | 1.1% | 4.2 | 3.4% | 8.91µM* | -5.5% | 1.4%
CCN(CC)c1ccc2cc(-c3nc(-c4cc(OC)c(OC)c(OC)c4)no3)c(=O)oc2c1 | 12.6µM* | · | · | -26.0% | · | 1.7%
CCN1CCN(C(=O)CCCCCn2c(=O)[nH]c3cc(C(=O)OC)ccc3c2=O)CC1 | -0.2% | 6.4 | -1.0% | 25.1µM* | -0.9% | 0.7%
Cc1nn(CCc2nn[nH]n2)c2nc(-c3ccc(Br)cc3)cc(C(F)(F)F)c12 | 0.3% | 5.1 | 13.0% | · | ? | 0.0%
COc1ccc(-n2c3c(c(=O)[nH]c2=O)C(C(F)(F)F)(C(F)(F)F)N=C(CC(C)C)N3)cc1 | -1.1% | 1.6 | 6.5% | -3.3% | 3.4% | 5.4%[38.3 µM]
Cc1ccc(CN(Cc2cc3cccc(C)c3[nH]c2=O)C(=S)NCCCN(C)C)cc1 | -0.2% | -2.0 | 1.1% | 22.4µM* | -7.0% | -0.4%
COc1cc(C(=O)N2CCN(Cc3ccccc3C(F)(F)F)CC2)cc(OC)c1OC | -1.9% | -0.3 | -6.2% | 0.6% | -13.8% | 0.8%
COc1ccc(-c2cc(C(=O)NCCc3ccccc3)c3c(-c4ccc(Cl)cc4)[nH]nc3n2)cc1 | 0.5% | · | · | 4.3% | · | 7.4%
COc1ccccc1CCC(=O)N1CCOc2c(cc(-c3cnc4ccccc4c3)cc2OC)C1 | · | · | · | · | · | 0.8%
CC(=O)c1ccccc1-c1ccc2c(c1)CC(CNC(=O)Cc1c[nH]c3ccccc13)O2 (stereo unspecified) | · | · | · | · | · | -0.5%
Cc1ccc(-c2cc(C(=O)Nc3ccncc3)c3ccccc3n2)cc1 | · | · | · | ? | · | 2.4%
COc1cccc2c(=O)c(C(=O)NCCc3ccccc3)c[nH]c12 | · | · | · | 4.3% | · | 1.0%
CCC1C(C#N)=C(SCC(N)=O)NC2=C1C(=O)CC(C)(C)C2 (stereo unspecified) | 5.2% | 3.2 | 10.3% | -1.2% | · | -0.8%
COc1cccc(OC)c1C(=O)N1CCN(Cc2ccccc2C(F)(F)F)CC1 | -1.0% | 4.3 | -11.7% | 31.6µM* | ? | 1.5%
CCN(c1ccccc1)S(=O)(=O)c1cccc(C(=O)N2CCN(S(=O)(=O)c3ccccc3)CC2)c1 | · | · | -20.4% | 28.2µM* | · | 0.7%
CCOc1ccc2[nH]c(=O)c(CN(CCc3ccccc3)C(=O)N3CCCC3)cc2c1 | -0.6% | 1.0 | -10.1% | ? | ? | 2.4%[38.3 µM]
CCOc1ccc(-c2cn3c(n2)sc2cc(C(=O)NCCc4ccc(OC)c(OC)c4)ccc23)cc1 | 5.4% | · | · | 35.5µM* | · | -0.4%
Cc1nc2c(=O)n(C)c(=O)[nH]c2n1Cc1ccccc1 | -0.3% | 0.0 | -4.8% | 28.2µM* | 0.5% | -2.4%
O=C1C2C(c3ccccc3)=NN(c3ccccc3)C2C(=O)N1c1ccccc1 (stereo unspecified) | 0.0% | 8.5 | 7.3% | 28.2µM* | ? | -2.8%
O=c1[nH]c(=O)n(-c2ccc(F)cc2)c2c1C(C(F)(F)F)(C(F)(F)F)N=C(c1ccc(F)cc1)N2 | -3.0% | 1.2 | -10.2% | -1.7% | 3.2% | 10µM*
COc1ccc2c(c1)sc1ncc(C(=O)NCc3ccccc3F)c(=O)n12 | 0.8% | · | · | 11.2µM* | · | -0.8%
CCCCN(CCCC)CC(O)c1cc(Cl)cc2c1-c1ccc(Cl)cc1C2=Cc1ccc(Cl)cc1 (stereo unspecified) | · | · | · | -1.6% | · | 2.1%
CCC(C)Sc1cccc(-c2nc3ccc(Cl)cn3c2NCc2ccccc2)c1 (stereo unspecified) | · | · | · | 25.1µM* | · | ?
O=C(NC(=S)NCCN1CCOCC1)c1ccccc1Br | -0.8% | -3.0 | 9.8% | 25.1µM* | -1.3% | 3.0%
SMILES | Epigenetic reg | Menin MLL FP FL | MLL CXXC-DNA inh | ClpP mod | Menin-MLL TR inh | PINK1 modulator
Cc1cc(N2CCCC2)ccc1/C=C1/C(=O)N(C)C(=S)N1C | ? | ? | ? | · | 22.4µM* | 17.3%
N#Cc1sc2nc(N3CCCCC3)c3c(c2c1N)CCCC3 | 2.3% | 2.3 | 2.8% | 28.2µM* | 11.6% | 9.8%
CCOC(=O)CNc1c(-c2ccc(O)cc2)nc2ccccn12 | -1.0% | 0.4 | 3.5% | 31.6µM* | 2.2% | 2.5%[38.3 µM]
COc1ccc(Cn2c(N)c(C#N)c3nc4ccccc4nc32)cc1OC | 5.9% | ? | 26.9% | 14.1µM* | -1.1% | 0.1%
COc1ccc2c3c(c(=O)oc2c1OCC(N)=O)CCCC3 | -1.1% | 3.2 | -0.9% | 28.2µM* | 2.7% | -0.9%
COc1cccc(CN2C(=O)NC(C)(C3CCN(Cc4cccc(O)c4)CC3)C2=O)c1OC (stereo unspecified) | · | · | · | · | · | 0.1%
COC(=O)c1c(-c2ccc(C)cc2)csc1NC(=O)C1CC=CCC1C(=O)O (stereo unspecified) | -0.9% | 1.2 | -2.7% | 15.8µM* | -5.5% | 1.2%
Cc1ccc(NC(=O)c2ccc(NCCc3ccccc3)c([N+](=O)[O-])c2)cc1F | 12.6µM* | 0.8 | 3.0% | 1.8% | ? | ?
CCOC(=O)c1ccc2nc(Nc3nc4ccc(F)cc4s3)sc2c1 | 1.0% | 8.5 | 1.9% | 15.8µM* | 10.6% | ?
CN(C)c1nc(NC2CCC(NC(=O)c3ccc(F)c(F)c3)CC2)nc2ccccc12 (stereo unspecified) | · | -1.1 | · | · | -11.7% | ·
O=C(Nc1cccc(Cl)c1)c1c(NC(=O)C(F)(F)F)sc2c1CCCC2 | -1.6% | · | · | -0.6% | · | 39.8µM*
COCCNC(=O)CCC(=O)N1Cc2cccc(OC)c2Oc2ncccc21 | -1.3% | · | · | -0.7% | · | -0.5%
Cc1nn(C)cc1/C=C(/C#N)C(N)=O | -1.0% | · | 11.8% | 15.8µM* | 4.4% | -3.6%
COC(=O)CSc1ccc(C#N)c(SCC(=O)OC)c1 | -0.9% | 1.5 | 0.3% | 14.1µM* | 20.4% | 5.3%
O=C(O[C@H]1[C@H](Cc2ccccc2)NS(=O)(=O)[C@H]2C[C@@H]3C=C[C@]12O3)c1ccccc1Br | · | · | · | 2.0% | · | ·
O=C(O)CCc1cccc2ccccc12 | · | · | · | 0.0% | · | 0.3%
COc1cc(NCc2ccc3nc(N)nc(N)c3c2C)cc(OC)c1OC | -3.1% | 0.2 | 11.7% | · | 25.1µM*! | ·
CCN(c1ccccc1)S(=O)(=O)c1ccc2[nH]cc(C(=O)N3CCOCC3)c(=O)c2c1 | -2.1% | 0.8 | 1.7% | 31.6µM* | 9.1% | -0.7%
COc1cc2ccccc2cc1C(=O)O | 0.0% | 1.8 | -11.3% | ? | · | -0.9%
Cc1cc2nc(-c3ccc(SCC(=O)Nc4ccc(S(=O)(=O)N5CCCC5)cc4)nc3)[nH]c2cc1C | 7.4% | 12.0 | 24.6% | -4.6% | -17.8% | 4.4%
CCOc1cc(C2Nc3ccccc3C(=O)N2c2ccccc2)ccc1O (stereo unspecified) | 0.7% | 1.1 | -0.3% | ? | 3.5%[11.7 µM] | 2.8%[38.3 µM]
